“And” between values parts separate entries of the source, which are not always exact repeats. Identical values can stand only once. About 2,000 (36%) of roughly 5,500 compounds were called active. Roughly 18% stayed inconclusive and do not appear here. Cut-off read from the data, not from the text of the source: active = normalized growth mostly below about 0.91 (no sharp cut-off); inconclusive = no clear call, values can overlap the other calls; inactive = mostly above about 0.92. Some of the results follow.
Assay: chemical genetic growth profiling, strain panel (AID 1159580);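 note: tested at 20 µM; growth read once vehicle control cultures reached saturation at 30 °C; 1 = growth at the plate median or of vehicle wells; lower values mean less growth of the strain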
Conditions: growth OD

Measured: normalized growth

CN(C)C(=O)Oc1ccc[n+](C)c1
inactive: S. cerevisiae deletion strains, locus YJR075W, strain HOC1, hits give low values 1 | S. cerevisiae deletion strains, locus YKL009W, strain mrt4, hits give low values 1.01 | S. cerevisiae deletion strains, locus YKL068W, hits give low values 1.02 | S. cerevisiae deletion strains, locus YKL085W, strain MDH1 (second series), hits give low values 1.01 | S. cerevisiae deletion strains, locus YKL085W, strain MDH1, hits give low values 1.01 | S. cerevisiae deletion strains, locus YKL160W, strain elf1, hits give low values 1 | S. cerevisiae deletion strains, locus YKL190W, strain CNB1, hits give low values 1.02 | S. cerevisiae deletion strains, locus YKR001C, strain vps1, hits give low values 1.01 | S. cerevisiae deletion strains, locus YKR026C, strain gcn3, hits give low values 1.01 | S. cerevisiae deletion strains, locus YKR091W, strain srl3, hits give low values 0.997 | S. cerevisiae deletion strains, locus YLL001W, strain dnm1, hits give low values 0.996 | S. cerevisiae deletion strains, locus YLL026W, hits give low values 0.999 | S. cerevisiae deletion strains, locus YLL041C, strain sdh2, hits give low values 1 | S. cerevisiae deletion strains, locus YLR027C, strain aat2, hits give low values 0.999 | S. cerevisiae deletion strains, locus YLR039C, strain RIC1, hits give low values 1.05 | S. cerevisiae deletion strains, locus YLR058C, strain SHM2, hits give low values 1.03 | S. cerevisiae deletion strains, locus YLR102C, strain apc9, hits give low values 1.01 | S. cerevisiae deletion strains, locus YLR113W, strain HOG1, hits give low values 1.05 | S. cerevisiae deletion strains, locus YLR221C, strain rsa3, hits give low values 0.997 | S. cerevisiae deletion strains, locus YLR258W, strain gsy2, hits give low values 1 | S. cerevisiae deletion strains, locus YLR262C, strain YPT6 (second series), hits give low values 1.01 | S. cerevisiae deletion strains, locus YLR262C, strain YPT6, hits give low values 1.06 | S. cerevisiae deletion strains, locus YLR268W, strain sec22, hits give low values 1.01 | S. cerevisiae deletion strains, locus YLR320W, strain mms22, hits give low values 1.01 | S. cerevisiae deletion strains, locus YLR330W, strain CHS5, hits give low values 1.01 | S. cerevisiae deletion strains, locus YLR342W, strain FKS1 (second series), hits give low values 1.06 | S. cerevisiae deletion strains, locus YLR342W, strain FKS1, hits give low values 1.01 | S. cerevisiae deletion strains, locus YLR357W, strain rsc2, hits give low values 1 | S. cerevisiae deletion strains, locus YLR370C, strain arc18, hits give low values 1.01 | S. cerevisiae deletion strains, locus YLR371W, strain rom2, hits give low values 1.01 | S. cerevisiae deletion strains, locus YLR384C, strain iki3, hits give low values 1.01 | S. cerevisiae deletion strains, locus YLR418C, strain cdc73, hits give low values 1.03 | S. cerevisiae deletion strains, locus YML016C, strain PPZ1, hits give low values 1.01 | S. cerevisiae deletion strains, locus YML032C, strain rad52, hits give low values 1.01 | S. cerevisiae deletion strains, locus YML120C, strain ndi1, hits give low values 1 | S. cerevisiae deletion strains, locus YML124C, strain tub3, hits give low values 1.04 | S. cerevisiae deletion strains, locus YMR058W, strain fet3, hits give low values 0.994 | S. cerevisiae deletion strains, locus YMR078C, strain ctf18, hits give low values 1.01 | S. cerevisiae deletion strains, locus YMR125W, strain sto1, hits give low values 1 | S. cerevisiae deletion strains, locus YMR129W, hits give low values 1 | S. cerevisiae deletion strains, locus YMR205C, strain PFK2, hits give low values 1.02 | S. cerevisiae deletion strains, locus YMR223W, strain ubp8, hits give low values 1.05 | S. cerevisiae deletion strains, locus YMR231W, strain pep5, hits give low values 1 | S. cerevisiae deletion strains, locus YMR263W, strain SAP30, hits give low values 1.01 | S. cerevisiae deletion strains, locus YMR307W, strain GAS1, hits give low values 1.04 | S. cerevisiae deletion strains, locus YNL067W, strain RPL9B, hits give low values 1.01 | S. cerevisiae deletion strains, locus YNL071W, strain lat1, hits give low values 1 | S. cerevisiae deletion strains, locus YNL153C, strain GIM3, hits give low values 0.986 | S. cerevisiae deletion strains, locus YNL175C, strain NOP13, hits give low values 0.972 | S. cerevisiae deletion strains, locus YNL183C, strain NPR1, hits give low values 0.981 | S. cerevisiae deletion strains, locus YNL197C, strain WHI3, hits give low values 0.961 | S. cerevisiae deletion strains, locus YNL209W, strain ssb2, hits give low values 1 | S. cerevisiae deletion strains, locus YNL224C, strain SQS1, hits give low values 0.982 | S. cerevisiae deletion strains, locus YNL233W, strain BNI4, hits give low values 1 | S. cerevisiae deletion strains, locus YNL248C, strain rpa49, hits give low values 0.996 | S. cerevisiae deletion strains, locus YNL250W, strain rad50, hits give low values 1.02 | S. cerevisiae deletion strains, locus YNL271C, strain bni1, hits give low values 1.02 | S. cerevisiae deletion strains, locus YNL298W, strain CLA4, hits give low values 1.02 | S. cerevisiae deletion strains, locus YNL307C, strain MCK1, hits give low values 1.02 | S. cerevisiae deletion strains, locus YNL322C, strain KRE1 (second series), hits give low values 1 | S. cerevisiae deletion strains, locus YNR049C, strain mso1, hits give low values 1 | S. cerevisiae deletion strains, locus YNR052C, strain pop2, hits give low values 1.02 | S. cerevisiae deletion strains, locus YOL006C, strain TOP1, hits give low values 0.966 | S. cerevisiae deletion strains, locus YOL012C, strain htz1 0.894 | S. cerevisiae deletion strains, locus YOL147C, strain pex11, hits give low values 1.02 | S. cerevisiae deletion strains, locus YOR001W, strain rrp6, hits give low values 0.985 | S. cerevisiae deletion strains, locus YOR061W, strain CKA2, hits give low values 1.02 | S. cerevisiae deletion strains, locus YOR069W, strain VPS5, hits give low values 1.02 | S. cerevisiae deletion strains, locus YOR070C, strain gyp1, hits give low values 1 | S. cerevisiae deletion strains, locus YOR080W, strain dia2, hits give low values 1.03 | S. cerevisiae deletion strains, locus YOR083W, strain WHI5 (second series), hits give low values 0.968 | S. cerevisiae deletion strains, locus YOR083W, strain WHI5, hits give low values 0.999 | S. cerevisiae deletion strains, locus YOR106W, strain vam3, hits give low values 1 | S. cerevisiae deletion strains, locus YOR136W, strain idh2, hits give low values 1.02 | S. cerevisiae deletion strains, locus YOR144C, strain elg1, hits give low values 1.01 | S. cerevisiae deletion strains, locus YOR184W, strain ser1, hits give low values 1.01 | S. cerevisiae deletion strains, locus YOR231W, strain MKK1, hits give low values 1.03 | S. cerevisiae deletion strains, locus YOR265W, strain rbl2, hits give low values 1.01 | S. cerevisiae deletion strains, locus YOR270C, strain vph1, hits give low values 0.993 | S. cerevisiae deletion strains, locus YOR290C, strain snf2, hits give low values 1 | S. cerevisiae deletion strains, locus YOR316C, strain cot1, hits give low values 1.02 | S. cerevisiae deletion strains, locus YPL051W, strain arl3, hits give low values 1 | S. cerevisiae deletion strains, locus YPL055C, strain LGE1, hits give low values 1 and 1.04 | S. cerevisiae deletion strains, locus YPL078C, strain atp4, hits give low values 0.999 | S. cerevisiae deletion strains, locus YPL106C, strain sse1, hits give low values 1.01 | S. cerevisiae deletion strains, locus YPL240C, strain hsp82, hits give low values 1 | S. cerevisiae deletion strains, locus YPL241C, strain CIN2, hits give low values 0.991 | S. cerevisiae deletion strains, locus YPL256C, strain CLN2, hits give low values 1 | S. cerevisiae deletion strains, locus YPR119W, strain clb2, hits give low values 1.01 | S. cerevisiae deletion strains, locus YPR141C, strain kar3, hits give low values 1.02 | S. cerevisiae deletion strains, locus YPR163C, strain tif3, hits give low values 1.02 | S. cerevisiae deletion strains, locus YPR167C, strain met16, hits give low values 1.01 | S. cerevisiae deletion strains, strain wtn01, hits give low values 1.01 | S. cerevisiae strains, strain wild type, hits give low values 1.02

From PubChem BioAssay AID1159580 (chemical genetic matrix, 2015)
